High-throughput results (PubChem BioAssay)
miR-122 inh: miR-122 sensor activation. 340,000 tested, 0.14% active. AID 623901. activation, % at 12.5 µM. Huh7 psiCHECK-miR122 Renilla luciferase sensor, 48 h;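 active = mean activation of 30% or more, with every replicate also reaching 30%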;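 note: 0% = median of neutral control wells and 100% = median of positive control wells; higher luciferase signal means stronger suppression of miR-122 activity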
Active calls of the source: *. This excerpt belongs to a sample that is enriched for hits.

Screening C[C@@H]1CN([C@H](C)CO)C(=O)c2cc(N(C)C)ccc2O[C@@H]1CN(C)S(=O)(=O)c1ccc(Cl)cc1 returned miR-122 inh -98.
COCC#Cc1ccc2c(c1)O[C@H](CN(C)C(=O)COC)[C@H](C)CN([C@@H](C)CO)S2(=O)=O was read as miR-122 inh 13.
`COc1ccc(NC(=O)N(C)C[C@@H]2Oc3ncc(C4=CCCC4)cc3C(=O)N([C@H](C)CO)C[C@@H]2C)cc1` gave miR-122 inh 4.
Screening C[C@H]1CN([C@@H](C)CO)S(=O)(=O)c2ccc(Br)cc2O[C@H]1CN(C)CC1CCOCC1 returned miR-122 inh -2.
For COc1ccc(S(=O)(=O)N(C)C[C@@H]2Oc3cc(-c4ccccc4OC)ccc3S(=O)(=O)N([C@@H](C)CO)C[C@@H]2C)cc1 the results were miR-122 inh 1.
For CCC(=O)Nc1ccc2c(c1)OC[C@@H](C)N(C(=O)CN1CCOCC1)C[C@H](C)[C@H](OC)CN(C)C2=O the results were miR-122 inh -3.
COc1ccccc1C#Cc1ccc2c(c1)O[C@H](CN(C)Cc1cncnc1)[C@@H](C)CN([C@@H](C)CO)S2(=O)=O was read as miR-122 inh -7.
`COc1cccc(C#Cc2cnc3c(c2)C(=O)N([C@@H](C)CO)C[C@@H](C)[C@H](CN(C)C(=O)C2CCCCC2)O3)c1` gave miR-122 inh 5.
C[C@H](CO)N1C[C@H](C)[C@@H](CN(C)C(=O)Nc2ccccc2)Oc2ccc(NC(=O)Cc3ccccc3)cc2CC1=O was read as miR-122 inh 0.
`C[C@@H]1CN([C@@H](C)CO)C(=O)c2cc(-c3ccccc3F)cnc2O[C@@H]1CN(C)Cc1ccccc1F` gave miR-122 inh 0.
For C[C@@H]1CN([C@H](C)CO)C(=O)c2cc(C3=CCCCC3)cnc2O[C@H]1CN(C)Cc1ccccc1C(=O)O the results were miR-122 inh -16.
For CCS(=O)(=O)Nc1ccc2c(c1)C(=O)N(C)C[C@@H](OC)[C@H](C)CN(CC1CCCC1)[C@H](C)CO2 the results were miR-122 inh 38*.
`CCCC#Cc1ccc2c(c1)O[C@H](CN(C)C(=O)c1ccccn1)[C@@H](C)CN([C@H](C)CO)S2(=O)=O` gave miR-122 inh -128.
`O=CN1CCN(C(=O)c2ccccc2F)CC1` gave miR-122 inh 34*.
For C[C@H](CO)N1C[C@H](C)[C@@H](CN(C)C(=O)CC2CC2)Oc2ncc(C#CCC3CCCC3)cc2C1=O the results were miR-122 inh 1.
Screening COCCNC(=O)C[C@@H]1CC[C@H]2[C@H](COc3ccc(NC(=O)Cc4ccccc4)cc3C(=O)N2C)O1 returned miR-122 inh -107.
For C[C@@H]1CN([C@@H](C)CO)C(=O)c2cc(-c3cccnc3)cnc2O[C@H]1CN(C)C(=O)Nc1ccc(F)cc1 the results were miR-122 inh -8.
Screening COCC(=O)Nc1ccc2c(c1)C(=O)N(C)C[C@H](OC)[C@@H](C)CN(C(=O)COC)[C@@H](C)CO2 returned miR-122 inh 1.
For CN1c2ccc(-c3cccc(F)c3)cc2[C@H]2[C@H](CCN2C(=O)c2ccccc2F)[C@H]1CO the results were miR-122 inh -107.
Screening CCCNC(=O)N(C)C[C@@H]1Oc2ncc(C#C[C@H](C)O)cc2C(=O)N([C@@H](C)CO)C[C@@H]1C returned miR-122 inh -2.
Screening C[C@H]1CN([C@@H](C)CO)C(=O)c2cc(-c3ccc(F)cc3)cnc2O[C@@H]1CN(C)C(=O)c1ccccn1 returned miR-122 inh 5.
CCCNC(=O)N(C)C[C@@H]1Oc2cc(C#Cc3cccc(F)c3)ccc2S(=O)(=O)N([C@H](C)CO)C[C@H]1C was read as miR-122 inh -4.
`Cc1ccccc1-c1ccc2c(c1)O[C@@H](CN(C)C(=O)Nc1ccccc1)[C@H](C)CN([C@@H](C)CO)S2(=O)=O` gave miR-122 inh 6.
`Cc1ccc(S(=O)(=O)N(C)C[C@H]2Oc3ncc(C#CCC(C)C)cc3C(=O)N([C@@H](C)CO)C[C@@H]2C)cc1` gave miR-122 inh -23.
Screening CCCNC(=O)NC[C@@H]1[C@@H](c2ccc(C3=CCCC3)cc2)[C@@H](CO)N1C(=O)CC returned miR-122 inh -143.
For C[C@@H]1CN([C@@H](C)CO)S(=O)(=O)c2ccc(C#Cc3ccccc3)cc2O[C@@H]1CN(C)C(=O)Nc1ccc2c(c1)OCO2 the results were miR-122 inh -1.
COc1ccccc1-c1cnc2c(c1)C(=O)N([C@H](C)CO)C[C@H](C)[C@@H](CN(C)CC1CCCC1)O2 was read as miR-122 inh 3.
C[C@@H]1CN([C@@H](C)CO)S(=O)(=O)c2ccc(C#CCC3CCCC3)cc2O[C@@H]1CN(C)C(=O)CC1CC1 was read as miR-122 inh -3.
O=[N+]([O-])c1ccc(N/N=C/c2ccc[nH]2)cc1 was read as miR-122 inh 45*.
`C[C@@H]1CN([C@@H](C)CO)S(=O)(=O)c2ccc(-c3ccc(C(=O)N(C)C)cc3)cc2O[C@H]1CN(C)C(=O)C1CCOCC1` gave miR-122 inh -11.
For COc1ccc2[nH]c(=O)c(COC(=O)c3ccco3)cc2c1 the results were miR-122 inh 31*.
Screening C[C@H](CO)N1C[C@H](C)[C@@H](CN(C)C)Oc2cc(C#C[C@@H](C)O)ccc2S1(=O)=O returned miR-122 inh -4.
C[C@H](CO)N1C[C@H](C)[C@@H](CN(C)CC2CCCC2)Oc2ncc(C#Cc3cccc(F)c3)cc2C1=O was read as miR-122 inh 6.
For COc1ccc(-c2oc3ncn(CCN4CCOCC4)c(=N)c3c2-c2ccc(OC)cc2)cc1 the results were miR-122 inh 42*.
`CO[C@H]1CN(C)C(=O)c2cc(NC(=O)Cc3ccccc3)ccc2OC[C@H](C)N(C)C[C@H]1C` gave miR-122 inh -3.
Screening C[C@H](CO)N1C[C@H](C)[C@H](CN(C)Cc2ccccn2)Oc2cc(-c3cccc(C#N)c3)ccc2S1(=O)=O returned miR-122 inh 8.
Screening C[C@@H]1CN([C@@H](C)CO)S(=O)(=O)c2ccc(-c3ccc(F)cc3)cc2O[C@H]1CN(C)C(=O)C1CCOCC1 returned miR-122 inh -1.
For C[C@H](O)C#Cc1ccc2c(c1)O[C@@H](CN(C)C(=O)c1ccncc1)[C@H](C)CN([C@@H](C)CO)S2(=O)=O the results were miR-122 inh -3.
Screening C[C@H](CO)N1C[C@H](C)[C@H](CN(C)S(=O)(=O)c2ccccc2)Oc2ncc(C#Cc3ccccc3F)cc2C1=O returned miR-122 inh 15.
For CC(C)CC#Cc1cnc2c(c1)C(=O)N([C@@H](C)CO)C[C@@H](C)[C@H](CN(C)C(=O)Nc1cccc(F)c1)O2 the results were miR-122 inh -11.
`Cc1ccc(C2CN=NC23CCc2ccccc2C3=O)cc1` (centres undefined) gave miR-122 inh 51*.
C[C@H]1CN([C@@H](C)CO)C(=O)c2cc(-c3cccc(F)c3)cnc2O[C@@H]1CN(C)C(=O)C1CCOCC1 was read as miR-122 inh -3.
C[C@H](CO)N1C[C@H](C)[C@H](CN(C)C(=O)CC2CC2)Oc2cc(-c3ccccc3)ccc2S1(=O)=O was read as miR-122 inh -10.
